Screens: PubChem, National Center for Advancing Translational Sciences (NCATS)
The list is not random: actives were taken first. Their share in the collection is about 9.2%.
HPGD block – qHTS Assay for Inhibitors of HPGD (15-Hydroxyprostaglandin Dehydrogenase). Potency, µM, inactives show top-dose activity change, negative = inhibition, most hits filed as inhibitors. AID 894, 2007. 15-hydroxyprostaglandin dehydrogenase [NAD(+)] (Homo sapiens), P15428. purified HPGD, NADH fluorescence kinetic, PGE2 substrate. 4.3% of 150,000 active; note: % is set by controls: 0 for no effect and ±100 for the full control effect
Target sequence (P15428 whole entry, looked up): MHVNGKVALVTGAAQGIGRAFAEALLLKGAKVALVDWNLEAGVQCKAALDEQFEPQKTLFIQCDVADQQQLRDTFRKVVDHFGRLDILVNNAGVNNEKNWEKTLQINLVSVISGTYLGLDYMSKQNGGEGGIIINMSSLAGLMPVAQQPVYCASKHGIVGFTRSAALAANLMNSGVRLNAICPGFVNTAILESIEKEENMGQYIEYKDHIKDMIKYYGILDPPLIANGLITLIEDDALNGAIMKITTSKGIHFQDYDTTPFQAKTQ
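20 nM HPGD preincubated 15 min at room temperature with compound in 50 mM Tris-HCl pH 8, 0.01% Tween 20. Started with 1 mM NAD+ and 30 uM prostaglandin E2; NADH fluorescence (360/450 nm) read 5 times over 30-s intervals, last minus first.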
LMNA splice mod – qHTS Assay for Modulators of Lamin A Splicing; HeLa LMNA splicing GFP/RFP minigene ratio, 48 h; Potency, µM (doses to about 46.1 µM), without a hit: top-dose ratio change, negative = inhibition, most hits filed as inhibitors; AID 1487, 2009; 0.01% of 200,000 active; active = well fitted inhibition curve with a large enough effect in the signal ratio, with a control signal flat, not every such curve was filed as active; inconclusive = small, poorly fitted or top-dose-only effect, or effect the other way, or a change in a side signal; the % refers to the signal ratio; note: % is set by controls: 0 for no effect and ±100 for the full control effect
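S3 HeLa cells stably expressing lamin A-EGFP splicing minigene plus DsRed2, 600 cells/well, 48 h compound exposure at 37C. Laser-scanning cytometry; analysed as GFP (500-530 nm)/RFP (575-640 nm) total intensity ratio; 0.5% DMSO vehicle.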
KDM4E inh – qHTS Assay for Inhibitors of Human Jumonji Domain Containing 2E (JMJD2E); Lysine-specific demethylase 4E (Homo sapiens), B2RXH2; JMJD2E catalytic domain, FDH-coupled NADH fluorescence (FDH is formaldehyde dehydrogenase); Potency, µM (top dose mostly 57.1 µM), inactives show at the top dose activity change, negative = inhibition, usual class: inhibitors; 1.6% of 230,000 active; AID 2147, 2009;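 note: 0% = wells with enzyme and -100% = buffer wells without enzyme; nearly all actives have a fitted effect of over 50% in size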
Target sequence (B2RXH2 1-337 limits assumed): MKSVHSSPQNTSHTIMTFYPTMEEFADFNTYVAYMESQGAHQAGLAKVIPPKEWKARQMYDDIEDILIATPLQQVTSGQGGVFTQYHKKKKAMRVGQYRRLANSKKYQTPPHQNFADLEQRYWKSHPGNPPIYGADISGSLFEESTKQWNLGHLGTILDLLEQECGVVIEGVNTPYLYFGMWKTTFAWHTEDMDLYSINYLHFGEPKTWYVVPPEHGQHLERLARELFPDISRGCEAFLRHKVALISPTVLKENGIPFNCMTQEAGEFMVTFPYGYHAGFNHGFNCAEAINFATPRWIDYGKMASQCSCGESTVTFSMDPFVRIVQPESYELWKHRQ
HTT aggregate – qHTS Multiplex Assay to Identify Dual Action Probes in a Cell Model of Huntington: Aggregate Formation (GFP). PC12 HttQ103-GFP aggregates, Acumen cytometry, 40 h. Potency, µM (highest dose often 46.1 µM), for inactives: at the top dose activity change, negative = inhibition, actives largely listed as inhibitors. 1.1% of 220,000 active. AID 1688, 2009; active = well fitted curve in the direction sought with a large enough effect; inconclusive = small, poorly fitted or top-dose-only effect, or another doubt; inactive = no such curve, though single readings can be large; an effect the other way counts as inactive or inconclusive; note: % is set by controls: 0 for no effect and ±100 for the full control effect; nearly all actives have a fitted effect of over 60% in size
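PC12/HTTQ103-GFP, ecdysone-inducible; teb 100 nM; cpd qHTS titration; GFP aggregates read on laser cytometer, Ex 488/Em 500-530 nm.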
ALDH1A1 block – qHTS Assay for Inhibitors of Aldehyde Dehydrogenase 1 (ALDH1A1); Aldehyde dehydrogenase 1A1 (Homo sapiens), P00352; Purified ALDH1A1, NADH fluorescence, propionaldehyde substrate; Potency, µM (top dose mostly 75.3 µM), for inactives: at the top dose activity, negative = inhibition, usual class: inhibitors; 7.3% of 220,000 active; AID 1030, 2008;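 note: plate controls were no enzyme wells and a reference inhibitor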
HTT ATP protect – qHTS Multiplex Assay to Identify Dual Action Probes in a Cell Model of Huntington: Cytoprotection (ATP). PC12 HTT-Q103 induced, cytoprotection, ATP luminescence, 40 h. Potency, µM (top dose mostly 56.4 µM), for inactives: cytoprotection (ATP increase), actives largely listed as activators. 0.14% of 230,000 active. AID 1471, 2008; active = well fitted curve in the direction sought with a large enough effect; inconclusive = small, poorly fitted or top-dose-only effect, or another doubt; inactive = no such curve, though single readings can be large; an effect the other way counts as inactive or inconclusive; note: % of control where 0% means no effect; nearly all actives have a fitted effect of over 45% in size
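Huntington model: PC12 line, ecdysone-inducible HTTQ103 exon1–GFP, tebufenozide 100 nM. Test articles in a dose series. Endpoint luminescence from cellular ATP.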
* hit, by the source's call; ? = inconclusive; / = not tested or not shown; [ ] = remark or other dose. Unless noted, calls come from the whole dose curve; as a rule, active = well fitted inhibition curve with a large enough effect (not every such curve was filed as active); inconclusive = small, poorly fitted or top-dose-only effect, or another doubt; inactive = no such curve, though single readings can be large or run the other way. Potency is the fitted concentration of half-maximal effect.

SMILES	HPGD block	LMNA splice mod	KDM4E inh	HTT aggregate	ALDH1A1 block	HTT ATP protect
COc1ccc(CN2C(=O)Cc3c2nc(N)c2c(N)nc(N4CCCCC4)c(C#N)c32)cc1	?	-4.6%	14.1µM*	?	-19.8%	-74.1%[10 µM]
CC1CCCN(C(=O)CSc2nnc(-c3cccnc3)n2C2CCCCC2)C1 (stereo not drawn)	?	-9.8%	2.2%	6.2%	-9.8%	-3.1%[10 µM]
COc1ccccc1-c1ccc2ncnc(N(C)C)c2c1	14.1µM*	?	2.4%	/	-8.4%	-37.5%
Nc1nc(Cl)nc2c1ncn2[C@@H]1O[C@@H](CO)[C@@H](O)[C@H]1O	/	?	/	/	/	-40.2%[1.9 µM]
CC(=C(CCOP(=O)(O)O)SC(=O)c1ccccc1)N(C=O)Cc1cnc(C)nc1N	-9.6%	?	-11.2%	3.2%[20.6 µM]	12.8%	0.0%[40.3 µM]
Cc1cc(C)c2oc(-c3ccc(C)c(NC(=S)NC(=O)/C=C/c4ccco4)c3)nc2c1	-14.7%	-4.1%	-3.0%	11.6%	-7.5%	9.0%[10 µM]
CCn1c(SCC(=O)N/N=C/C=C/c2ccco2)nnc1-c1ccccc1	-10.0%	?	?	10.0%	17.8µM*	15.4%[10 µM]
COc1ccccc1N1CCN(C[C@@H](C(=O)NC(C)(C)C)c2ccccc2)CC1	-11.2%	/	?	/	25.1µM*	-46.4%[1.9 µM]
CN(C)CCCNC(=O)c1cc(Br)ccc1O	/	6.0%[46 µM]	?	4.5%[9.22 µM]	?	9.8%[10 µM]
CCN(CC)c1ccc(CNC23CN4CN(CN(C4)C2)C3)cc1	-12.3%	?	-27.4%	-27.3%	5.01µM*	-22.3%
Cc1c2c(c(C)n1C)C(C(=O)NC1CCCCC1)N(Cc1ccccc1)C2=O (stereo not drawn)	/	14.4%[9.22 µM]	-4.7%	7.0%	-5.7%	-12.1%
CN(C)c1nc(N2CCN(c3ccccc3)CC2)c(C#N)c(=O)o1	15.8µM*	-10.5%	8.1%	6.1%	?	-10.6%[10 µM]
COc1ccc(/C=C/C(=O)c2ccc(O)cc2O)cc1OC	14.1µM*	/	-18.4%	/	?	/
COc1cc(NC(=S)NC(=O)c2ccc(C(C)(C)C)cc2)ccc1NC(=O)c1cccs1	-8.8%	?	5.0%	-20.9%	11.9µM*	-22.2%[10 µM]
C[C@@H](Oc1ccccc1)c1nnn(Cc2ccccc2)c1-c1c([C@@H](C)Oc2ccccc2)nnn1Cc1ccccc1	/	/	-12.5%	8.4%[9.22 µM]	/	1.1%[10 µM]
Cc1ccccc1N1CCN(S(=O)(=O)c2ccc3oc(=O)ccc3c2)CC1	-16.4%	-17.8%	0.1%	10µM*	-3.2%	1.7%[10 µM]
CC(C)c1ccccc1-n1c(-c2cccnc2)n[nH]c1=S	/	/	-14.1%	0.7%	-0.4%	15.7%[10 µM]
CN(C)/C=C/C1=CC(=O)CC(C)(C)C1	/	5.6%[9.22 µM]	-6.8%	3.6%	8.91µM*	26.5%[10 µM]
O=C1CCCCCN1CSc1nc2ccccc2s1	-23.8%	5.8%	-4.3%	-9.3%	12.6µM*	11.6%
CCc1ccc(CNC(=O)c2sc3ncnc(N(C)C4CCCCC4)c3c2C)cc1	/	-12.3%[46 µM]	/	/	/	/
NC(=O)CN1C(=O)C(O)(CC(=O)c2ccccc2O)c2ccccc21 (stereo not drawn)	-15.1%	-14.2%	3.9%	-14.3%	?	0.0%[10 µM]
COc1ccc(NC(=O)c2ccco2)cc1NC(=O)c1cc(Br)ccc1Cl	/	-4.4%[46 µM]	/	/	/	/
Cc1nn(CCC#N)c(N)c1C1(O)C(=O)Nc2c(Cl)cc(Cl)cc21 (stereo not drawn)	/	/	-5.1%	-4.2%[9.22 µM]	3.98µM*	-23.5%[10 µM]
COc1ccc(C(=O)Nc2nc3ccccc3[nH]2)cc1OC	-3.0%	-11.9%	1.1%	2.7%	-2.1%	-9.2%[10 µM]
CCCCn1c(SCC(=O)N2CCC(C)CC2)nc2cc(S(N)(=O)=O)ccc21	28.2µM*	2.8%	-3.6%	15.4%	7.8%	1.2%
COc1cc(N(C)C)c([N+](=O)[O-])cc1C(=O)N1CCN(Cc2ccccc2)CC1	/	-3.5%[9.22 µM]	5.4%	?	10µM*	-30.0%
CC(=O)c1c(O)c(C)c(O)c2c1OC1=CC(=O)C(C(C)=O)C(=O)[C@@]12C (stereo partly drawn)	-3.4%	/	0.3%	/	11.1%	-11.1%[1.9 µM]
